Data published in PubChem BioAssay AID778 (Sanford-Burnham Center for Chemical Genomics, 2007).
Out of some 96,000 compounds screened, about 20,000 (21%) were called active.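 The calls were made as follows: active = CYP2C19 inhibition above a set limit at 5 µM in the primary screen (cut at about 50% in these data); inactive = the rest.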 A selection follows.

Target: Cytochrome P450 2C19 (Homo sapiens) (UniProt P33261)
Test: blockers of cytochrome P450 2C19 activity – biochemical, luminescence, ADME assay, primary screen (AID 778);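 also: plate controls were negative control wells for no effect and 2.5 mM tranylcypromine positive control for full effect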
Conditions: CYP2C19 Supersomes, luciferin-H EGE luminescence, 30 min; at 5 µM; active compounds read high

Sequence of Cytochrome P450 2C19 (Homo sapiens) (P33261 whole entry, looked up): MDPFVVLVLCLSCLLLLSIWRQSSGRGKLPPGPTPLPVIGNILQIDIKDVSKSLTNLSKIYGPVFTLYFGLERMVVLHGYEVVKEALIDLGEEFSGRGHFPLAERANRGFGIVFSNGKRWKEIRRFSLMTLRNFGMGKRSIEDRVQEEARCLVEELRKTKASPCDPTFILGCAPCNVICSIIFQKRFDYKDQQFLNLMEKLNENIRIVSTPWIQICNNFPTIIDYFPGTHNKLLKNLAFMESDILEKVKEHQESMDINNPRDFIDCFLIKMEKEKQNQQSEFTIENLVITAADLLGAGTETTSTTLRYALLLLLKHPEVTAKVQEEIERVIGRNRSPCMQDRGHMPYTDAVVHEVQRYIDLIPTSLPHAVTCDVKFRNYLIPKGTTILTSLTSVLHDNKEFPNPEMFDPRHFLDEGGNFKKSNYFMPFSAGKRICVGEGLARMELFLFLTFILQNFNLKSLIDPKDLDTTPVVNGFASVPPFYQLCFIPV

inhibition, inactive:
Cc1ccc(OC(=O)c2cc3ccccc3o2)cc1 -12.8%
CN(NC(=O)c1ccccc1)c1nc2ccccc2nc1C(F)(F)F 35.4%
CCOC(=O)CCC(=O)OCC(=O)NC(C)C1CC2CCC1C2 (stereo not drawn) 10.6%
COc1ccc(-c2nc3n(c2Br)CCC3)cc1 32.9%
C=CCNC(=O)CCCOc1cccc(C)c1 17.5%
O=C(O)COc1ccc(-c2nccc(-c3cccs3)n2)cc1 -9.2%
O=C(CCCN1C(=O)CCC1=O)Nc1ccc(Cl)c(C(F)(F)F)c1 11.2%
COc1ccc(OC)c(NC(=O)CSc2nc(N)c(-c3ccccc3)c(=O)[nH]2)c1 11.1%
CCOc1nc(NCCN2CCOCC2)nc(Nc2ccc(C)cc2)n1 11.1%
Cc1noc(C)c1S(=O)(=O)Nc1ccc(C(=O)O)cc1 2.3%
CCn1c(SC)nc(O)c(C(c2ccc(OC)c(O)c2)c2c(O)nc(SC)n(CC)c2=O)c1=O -2.9%
Fc1ccc2nc(Nc3nc4c(s3)CCCC4)sc2c1 -8.1%
COCCNC(=S)c1ccc(OC)cc1 18%
COc1ccc(OC)c(Nc2nc(-c3ccc(O)c(O)c3)cs2)c1 27.6%
Fc1ccc(Br)cc1/C=N/n1cnnc1 13.9%
Cc1c(C(=O)NCc2ccccc2)cnn1-c1ccccc1 11.5%
O=C(Cc1ccc(-n2c(=O)[nH]c3ccccc3c2=O)cc1)N1CCN(c2cccc(Cl)c2)CC1 40.3%
O=C(O)CC(Cn1cnnn1)c1ccccc1 (stereo not drawn) -11.5%
Cc1nnc(NC(=O)CSc2nccn2-c2cccc(C)c2C)s1 13.4%
CCCCNc1nc2ccccc2nc1NS(=O)(=O)c1cccs1 2.4%
C=CCNc1nnc(C)c2ccccc12 -10.2%
CSc1ccccc1-c1nnc(-c2ccc(Cl)cc2)o1 -15.2%
Cc1ccc(Cc2c(C)nc3nc(SCC(=O)NCCN4CCOCC4)nn3c2C)cc1 -3.1%
CCC1(CC)Cc2ccccc2-c2nc3ccccc3c(=O)n21 13.4%
CCOC(=O)Cn1c(=O)oc2cc(S(=O)(=O)N(C)Cc3ccco3)ccc21 14.9%
CCCOP(=O)(c1ccc(N(C)C)cc1)C(O)c1cc(OC)c(OC)c(OC)c1 (stereo not drawn) 16.9%
COC(=O)CN1C(C)=Nc2ccc(Br)cc2C1c1ccccc1 (stereo not drawn) 43.4%
CCCS(=O)(=O)Nc1c(C(=O)O)[nH]c2ccccc12 11.8%
O=C1c2ccccc2C(=O)c2c1cccc2N1CCN(Cc2ccccc2)CC1 13.4%
CC(C)C(=O)N1CCN(CCN=CC2=C(O)CC(c3ccco3)CC2=O)CC1 (stereo not drawn) 2.8%
Cc1nn(-c2ccccc2)c(C)c1C(=O)OCC(=O)NC(=O)NC1CCCCC1 28.3%
CC1CCN(C(=O)Cn2cc(C(=O)c3ccco3)c3ccccc32)CC1 17.1%
CCOC(=O)N1CCN(CC(=O)c2ccc3c(c2)CCN3)CC1 34.1%
Cc1ccc(C(C(=O)NC2CCCC2)N(Cc2ccco2)C(=O)CCC(=O)Nc2ccccn2)cc1 (stereo not drawn) 10.6%
CCOc1ccc2[nH]c(=O)c(CN(CCCO)C(C)=O)cc2c1 -11.4%
O=C1c2ccccc2C(=O)c2c1cccc2N1CCN(CCO)CC1 1.4%
COc1ccc(/C=C(\NC(=O)c2ccc(OC)c(OC)c2)C(=O)NCCc2c[nH]c3ccccc23)cc1 35.2%
COc1cc(OC)cc(C(=O)Nc2ccc(-c3nc4ccccc4o3)c(O)c2)c1 22.3%
O=C(NCc1ccc2c(c1)OCO2)c1cc2c(s1)CS(=O)(=O)C2 28.8%
Oc1ccc2nc(Cc3ccccc3)[nH]c2c1 23.6%
Cc1ccccc1Nc1nc(N)nc(CN2CCN(c3ccccn3)CC2)n1 12.9%
COC(=O)C1=C(Nc2ccc(OC)cc2)C=C(C)C(C(=O)OC)C1c1ccc(C)cc1 (stereo not drawn) 33.3%
CCCC(=O)N1c2ccccc2NC2=C(C(=O)CCC2)C1c1ccc(F)cc1 (stereo not drawn) 48.1%
O=C(Nc1ccc(N2CCN(C(=O)c3ccccc3)CC2)c(Cl)c1)c1cccnc1 22.7%
c1ccc(-n2nnnc2NC2CCCCCC2)cc1 33.5%
Cc1n[nH]c(=S)n1/N=C/c1ccc(Br)o1 -3.6%
Cc1nc2ccccc2c2oc(C(=O)NCCCN3CCC(C)CC3)cc12 -6.7%
O=C(NCCCN1CCN(C2CCCCC2)CC1)Nc1ccccc1C(F)(F)F -6.6%
CC(C)N(C(=O)COC(=O)c1ccccc1C(=O)N1CCN(c2ccc(F)cc2)CC1)C(C)C 44.2%
CCn1c(CSc2nncn2-c2ccc(OC)cc2)nc2cc(S(=O)(=O)N(C)C)ccc21 21.5%
C=CCNC(=O)c1ccc(C)c(Br)c1 19.1%
CC(=NCc1ccco1)c1c(C(F)(F)F)[nH]n(-c2nc3ccccc3s2)c1=O 28.3%
CC1(C)Cc2cccc(OCC(N)=O)c2O1 -16.5%
COc1ccc(C(=O)NN(C)c2nc(-c3ccccc3)cc(C)c2S(C)(=O)=O)cc1 10.6%
CCOC(=O)C(C)Oc1cccc2c(=O)n(CC(=O)N3CCc4ccccc43)ccc12 (stereo not drawn) 8.2%
COC(=O)c1ccccc1NC(=O)Cn1nc(C(F)(F)F)c2c1CCC2 36.4%
Cc1nnc(SCC(=O)N2CCc3ccccc3C2)s1 42.5%
O=C(NCCc1ccccc1)/C(=C\c1ccc([N+](=O)[O-])cc1)NC(=O)c1ccccc1 -1.2%
COc1ccc(C(=O)/C=C/Nc2ccccn2)cc1 46.4%
Cc1cc(C=O)c(C)n1-c1ccc(NC2CCCCC2)c([N+](=O)[O-])c1 -2.5%
COc1ccc(C(C)=O)cc1COC(=O)Cn1cnc2ccccc2c1=O 28.2%
COc1ccc(N2CCN(Cc3cc(=O)oc4ccc5ccccc5c34)CC2)cc1 12.4%
COc1ccc(Cc2nnc(SCC(=O)c3cccc([N+](=O)[O-])c3)n2C)cc1 15.5%
O=C(CS(=O)(=O)c1cn(Cc2ccc(Cl)cc2)c2ccccc12)N1CCOCC1 35.4%
COc1ccc(NC(=O)CN(C)S(=O)(=O)c2ccccc2)cc1OC 25.7%
Cc1c(-c2ccccc2)nc(N)c(C#N)c1-c1cccs1 0.7%
CS(=O)(=O)N(CC(=O)N1CCN(c2ccc(F)cc2)CC1)C1CCCCC1 6.9%
CN(C)c1cc(N)c2ccccc2n1 (tested in a mixture with another compound) -9.5%
Cc1cc(NC(=O)c2cc(-c3cccs3)on2)nn1Cc1ccc(Cl)cc1 2%
Cc1ccc(C(=O)OC2=CC(=O)CC(C)(C)C2)cc1 36.6%
CCOC(=O)c1cc2n(c1C)-c1ccccc1C2=O 17.8%
CCOc1ccc(C(=O)NC(C(=O)NCc2ccccn2)C(C)C)cc1 (stereo not drawn) 26.7%
CC(C)Oc1ccc(C(=O)Nc2cc(=O)n(C)c(=O)n2C)cc1 12.2%
CNC(=O)c1nnn(-c2ccccc2)c1C(=O)NC -4%
COCCNC(=O)COc1ccccc1C 2%
CCOC(=O)c1[nH]c2c(c1C)C(=O)CC(c1ccc(N(C)C)cc1)C2 (stereo not drawn) 6.7%
Cc1cc(NC(=O)Nc2ccccc2)n(-c2ccccc2)n1 29.8%
Cc1ccc(CNC(=O)CN2CCN(Cc3ccc(Cl)cc3)C2=O)cc1 15.1%
Cc1cccc2c(=O)n3c(nc12)CCCCC3 28.1%
COc1ccccc1NC(=O)c1ccc(C)s1 36.8%
COc1ccc(C(=O)Oc2cc(/C=N/NS(=O)(=O)c3ccc(C)cc3)ccc2OC)cc1 4.8%

inhibition, active:
Cn1c(C(=O)OC(C(=O)NC2CCCCC2)c2ccccn2)cc2sccc21 (stereo not drawn) 67.2%
Cc1cc(C)c(C#N)c(SCS(=O)c2ccc(C(C)(C)C)cc2)n1 (stereo not drawn) 78.5%
COc1ccc(N(C(=O)c2cccnc2)S(=O)(=O)c2ccc3c(c2)n(C)c(=O)n3C)cc1 57.8%
Cc1ccc(Cn2ccc(NC(=O)c3cc(C(C)C)on3)n2)cc1 97.2%
Cc1ccc(C2CC(=O)NC(SCC(=O)OCc3ccccc3)=C2C#N)o1 (stereo not drawn) 82.5%
Cc1ccc(N(Cc2ccc(C(=O)Nc3ccccc3C(=O)NCc3ccco3)cc2)S(C)(=O)=O)cc1C 87.7%
O=S(=O)(c1ccc(Br)cc1)n1ccc2ccccc21 66.4%
Cn1c(=O)c2c(nc(SCC(=O)Nc3ccccc3N3CCCCC3)n2C)n(C)c1=O 86.6%
Cc1occc1C(=O)Nc1nnc(-c2ccncc2)s1 98.1%
COc1ccccc1N1CCN(Cc2nnnn2CCc2ccccc2)CC1 75.4%
CS(=O)(=O)N(CC(O)Cn1c2ccccc2c2ccccc21)c1cccc2ccccc12 (stereo not drawn) 77%
Cn1nc(C(F)(F)F)c(C(=O)Nc2cccc(C(F)(F)F)c2)c1SCc1ccc(Cl)cc1 87.4%
COCCCNC(=O)COc1cc(C)c(Cl)c(C)c1 86.2%
COc1ccccc1NC1=NC(c2ccc(Cl)cc2)N=C(N)N1 (stereo not drawn) 92.6%
CNS(=O)(=O)c1cnccc1N1CCN(c2cccc(C)c2)CC1 78.6%
Cc1cc(C)c(S(=O)(=O)NCCCN2CCOCC2)cc1Br 53.9%
CCN(CC)S(=O)(=O)c1ccc2nc(CSc3nnnn3-c3ccc(O)cc3)[nH]c2c1 66.1%
O=C(Nc1cccc(NC(=O)N2CCN(c3ccccc3)CC2)c1)N1CCN(c2ccccc2)CC1 72%
C=CCn1c(SCC(=O)NCc2ccccc2)nnc1-c1cc(Br)ccc1O 91.6%
COc1ccc(C2C(C#N)=C(N)Oc3cc(N)ccc32)cc1OC (stereo not drawn) 74.9%
COc1cccc(NC(=O)CN(C)S(=O)(=O)c2ccc(C)cc2)c1 78.9%
CCS(=O)(=O)n1nc(-c2ccccc2)nc1SCc1ccccc1 90.1%
